# From PubChem
# tim23-1 inh: tim23-1 yeast growth inhibition. S. cerevisiae tim23-1 growth, BacTiter-Glo luminescence, 24 h. inhibition, % at 20 µM. 330,000 compounds, 1.3% hits. AID 463212;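 active = growth inhibition of the mutant yeast at or above 50%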;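 also: temperature-sensitive mutant grown at 25 °C; plate controls were DMSO-treated mutant yeast for no effect and medium wells lacking yeast for full effect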
# TIM10 inh: growth inhibitors of TIM10 yeast strain. S. cerevisiae TIM10 strain growth, BacTiter-Glo luminescence, 24 h. inhibition, % at 10 µM. 330,000 compounds, 1.4% hits. AID 463195;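 active = inhibition of 40% or more at the single tested concentration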;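 also: wild-type TIM10 isogenic control strain grown at permissive 25 °C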
# NLRP3 yeast inh: NALP3 inhibition in yeast; inhibition, % at 10 µM; 330,000 compounds, 0.39% hits; Yeast reconstituted NLRP3/ASC/caspase-1, beta-gal luminescence, 24 h; AID 2825;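 active = inhibition of 50% or more; inactive = inhibition below 50%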;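 also: plate controls were induced DMSO wells for no effect and uninduced yeast grown without galactose for full effect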
# PfHsp90 set2: reduces growth (ATP signal) of yeast expressing P. falciparum Hsp90. S. cerevisiae expressing PfHsp90, BacTiter-Glo ATP, 48 h; yeast lacking PDR1 and PDR3 efflux regulators. inhibition, % at 9.4 µM. 310,000 compounds, 0.32% hits;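 active = every replicate shows inhibition above about 80%, whatever the replicate mean, limit read from the data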;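 also: 0% = DMSO neutral controls and 100% = 20 µM radicicol positive controls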
# tim10-1 inh: growth inhibitors of tim10-1 mutant yeast | 330,000 compounds, 2.2% hits | S. cerevisiae tim10-1 ts strain growth, BacTiter-Glo, 24 h | inhibition, % at 20 µM | AID 463190;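 active = inhibition of at least 40%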;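 also: mutant grown at 25 °C; 0% = DMSO wells with yeast and 100% = wells holding no yeast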
# NALP3 yeast conf: confirmation of NALP3 inhibitors in yeast. shares compounds with NLRP3 yeast inh. yeast expressing human NALP3, luminescence. inhibition, % at 10 µM. 1,300 compounds, 81% hits. AID 435006; in the data active = inhibition above about 48%
# Casp1 ASC ctr: active in yeast caspase-1-ASC counter-screen for NALP3 inhibitors; shares compounds with NLRP3 yeast inh; inhibition, % at 10 µM; AID 488784; 1,000 compounds, 66% hits; yeast expressing Caspase-1-ASC, luminescence counter screen
# NALP3 yeast rt: confirmation retest of NALP3 inhibitors in yeast. yeast expressing human NALP3, luminescence read-out. inhibition, % at 10 µM. shares compounds with NLRP3 yeast inh. 1,000 compounds, 53% hits
# tim10-1 confirm: confirmation of tim10-1 mutant yeast growth inhibitors; shares compounds with tim10-1 inh; S. cerevisiae tim10-1 ts strain growth, BacTiter-Glo, 24 h; inhibition, % at 20 µM; 7,400 compounds, 56% hits;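 active = inhibition of yeast growth at or above a set limit in either of two repeat tests at 20 µM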;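 also: tim10-1 mutant grown at permissive 25 °C to find synthetic lethal compounds; 0% = DMSO yeast wells and 100% = medium wells without yeast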
# * hit, by the source's call; · = no result shown. Compounds with a hit are over-represented: about 3.7% of the library has one in this group of screens. Rule as the data show it, unless noted: active = inhibition above about 50%; inactive = the rest.
SMILES,tim23-1 inh,TIM10 inh,NLRP3 yeast inh,PfHsp90 set2,tim10-1 inh,NALP3 yeast conf,Casp1 ASC ctr,NALP3 yeast rt,tim10-1 confirm
CC(C)(C)NC(=O)C(c1ccc(-c2ccccc2)cc1)N(C[C@H]1CC[C@@H]([C@@H]2CC[C@H](CO)O2)O1)C(=O)c1ccc(C(C)(C)C)cc1 (stereo not given in full),44,10,·,-11,26,·,·,·,·
CSc1ccccc1C(=O)NC1CCCN(c2ccc(C(F)(F)F)cn2)C1 (stereo not given),24,-7,21,-21,43*,·,·,·,3
N/C(=N\N=C/c1ccc(F)cc1)N/N=C\c1ccc(F)cc1,49,30,64*,5,44*,76*,70*,65*,-72
CCOC(=O)c1nnc(-c2ccc(C)cc2)nc1Oc1ccccc1Cl,43,17,6,·,30,·,·,·,·
CCn1c(=O)c2cc(C(=O)NCCC(C)C)sc2c2ccccc21,24,2,17,-6,25,·,·,·,·
CCOc1ccc(N2C=Nc3ccc(OCC)cc3C2)cc1,33,-1,59*,26,42*,61*,60*,51*,25
CC(O)/C=C/c1ccc2ccccc2n1 (stereo not given),35,13,50*,4,49*,70*,37,43,35*
COc1ccc2c(=O)c3ccccc3oc2c1,19,-4,57*,-28,4,68*,48,45,·
O=C(c1csc2c1CCCC2)N1CCN(c2cccc(C(F)(F)F)c2)CC1,33,30,-110,·,56*,5,·,·,33*
CCCCC[n+]1cccc2c3ccccc3ccc21,6,5,2,-10,8,·,·,·,·
CC(C)(C)NC(=O)CSc1ncnc2c1cnn2-c1ccccc1,21,-14,11,30,11,·,·,·,·
COc1cc(/C=N/NC(=O)C2CC(=O)N(c3ccc(C)cc3)C2)cc(OC)c1OC (stereo not given),0,18,5,22,-10,·,·,·,·
CC1CCN(C(=S)Nc2ccc(SC(F)F)cc2)CC1,10,13,22,-4,16,·,·,·,·
O=C(OCCCc1cc2ccccc2c(=O)o1)c1ccc2c(c1)OCO2,28,-18,53*,-12,-5,37,30,30,·
Cc1cc2ccccn2c1C(=O)c1ccccc1Br,31,-8,57*,12,8,55*,50*,45,·
Cc1c(C)[n+](=O)c(C)c(C)n1[O-],·,·,·,16,·,·,·,·,·
CCCCc1ccc(NC(=S)NCc2ccc(OC)cc2)cc1,25,34,50*,-6,46*,72*,55*,35,-16
CCN(CC(=O)Nc1ccc(C(C)=O)cc1)CC(=O)Nc1cccc(OC)c1,15,-1,3,·,6,·,·,·,·
Cc1conc1NC(c1cccs1)c1ccc2cccnc2c1O (stereo not given),36,-32,11,·,26,·,·,·,·
CCOc1ccccc1NC(=O)NC1(C(=O)NCC2CCCO2)CCCCC1 (stereo not given),-3,6,15,-1,-7,·,·,·,·
Cc1cccc(NS(=O)(=O)c2ccc(C)c(C(=O)NCc3ccncc3)c2)c1,1,3,3,15,-5,·,·,·,·
COc1ccc(-c2cn3c4c(sc3n2)CCCC4)cc1,38,32,52*,15,41*,61*,49,45,11
Cn1c(/C=N/Nc2nc3ccccc3[nH]2)nc2ccccc21,46,23,51*,2,41*,74*,9,22,24
Cc1nc2ccc(Nc3nc4cc(S(=O)(=O)N5CCOCC5)ccc4o3)cc2s1,33,38,-101,6,45*,-50,-34,-1,34*
CCO[C@@H]1OC(C(=O)NCc2ccccc2)=C[C@H](c2ccc(C(F)(F)F)cc2)[C@H]1CCCO,28,13,-1,-1,21,·,·,·,·
SMILES,tim23-1 inh,TIM10 inh,NLRP3 yeast inh,PfHsp90 set2,tim10-1 inh,NALP3 yeast conf,Casp1 ASC ctr,NALP3 yeast rt,tim10-1 confirm
O=C(COC(=O)c1ccc([N+](=O)[O-])s1)NC(c1ccccc1)c1ccccc1,4,7,16,-28,20,·,·,·,·
O=C(Nc1ccccn1)Nc1ccccc1Cl,18,-4,66*,-6,5,72*,61*,44,·
CCN(CC)CCCN(C(=O)c1ccco1)c1nc(-c2ccc(Cl)cc2)cs1,17,15,51*,-4,41*,54*,46,38,23
CNC(=O)c1nnsc1S(=O)(=O)c1ccc(Cl)cc1,32,23,59*,-118,58*,67*,65*,47,47*
N#Cc1cc(N)ccc1Sc1ccccc1,-24,-17,8,31,-5,·,·,·,·
CCN(CC)CCNC(=O)Cn1cnc2sc(C)c(S(=O)(=O)N3CC(C)CC(C)C3)c2c1=O (stereo not given),-5,-10,11,-3,-1,·,·,·,·
CC1(C)C[C@H]2C3=CCC4[C@@]5(C)CC[C@H](O)[C@](C)(CO)C5CC[C@@]4(C)[C@]3(C)C[C@H]3O[C@@H]1[C@H](O)[C@]32CO (stereo not given in full),7,10,15,-7,0,·,·,·,·
CC(C)n1c(-c2ccco2)csc1=Nc1cccnc1,35,18,53*,16,49*,11,·,·,32*
C/C(=N/NC(=O)c1ccc(C(C)(C)C)cc1)c1ccccn1,41,4,66*,-18,47*,55*,83*,79*,15
Cc1ccc(C(=O)N2CCN(S(=O)(=O)c3ccccc3C#N)CC2)cc1S(=O)(=O)N1CCOCC1,-23,4,8,-2,-12,·,·,·,·
Cc1ccc(CN=C2Nc3ccccc3CS2)cc1,12,19,15,·,20,·,·,·,·
C=Cc1ncc(OC)c2c1[nH]c1ccccc12,31,22,60*,-26,44*,74*,81*,64*,37*
CCc1ccc(NC(=O)C(=O)NCC2CCCN2S(=O)(=O)c2cccs2)cc1 (stereo not given),11,-12,9,·,-1,·,·,·,·
CC1(C)CC(=O)C2=C(C1)OC1=C(C(=O)CC(C)(C)C1)C2c1ccc(O)cc1O,46,36,56*,-18,44*,56*,57*,42,35*
COc1ccc(/C=C(/NC(=O)c2ccccc2)C(=O)NCc2ccncc2)cc1,5,6,4,8,4,·,·,·,·
CCN1C(=O)/C(=C/C=C2/SCCN2C)SC1=S,2,-11,50,1,-13,33,·,·,·
